What follows are sequences tested on VDR:RXRa (NR concentration 270 nM, RXRa partner concentration 90 nM) (assay: PBM binding z-score (relative to random genomic background probes); higher = stronger binding; sequences stand for … in GC…GCGATTGACAGCGTAGAATGAAGG).
Description: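 Protein-binding microarray (Agilent 4x180K custom design, double-stranded 60-nt probes: 5' GC cap, 34-nt variable region, 24-nt constant primer region; full probe sequence given). Purified or IVT nuclear receptor:RXRα heterodimers (3:1 NR:RXRα, mostly 270:90 nM) or homodimers were incubated for 1 h in PBS with 2% milk and no ligand, then detected with Alexa488 antibodies. Fluorescence from o1-orientation probes (~5 replicates averaged) was converted to z-scores against 500 random hg19 background probes. Variable regions are seed direct-repeat (DR0–DR5) sites, all their single-nucleotide variants and half-site ablations.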

Sequence | PBM binding z-score
AGGACGAGGGCACGCTGAGTTGATAGCAGAGTAG | 2.09
TCTTGTAGATCAATAGAGGTTAAGAAAGTGCGCT | 1.8
AATACAGGGTCATCCTAGGCCAGAGTACGCACAG | 5.38
CCTTACGGGTCACTGACAGATTATAGCATTTGGA | 3.13
CCTTACGGGTAAAGGTTATAGCACGGGTGGTACG | 0.723
CCGACTGGGGCAAGGTTACCATAACGCACAGCCA | 0.0411
TCATATAGGTAAACAGATGAAAGTCCGTAAGTTA | 1.17
GCTTACGGGTCAAATGTTATAGCATGAATAGAAT | 3.64
CAAACTAGGTCAACGTCAAAGTCGGTTTGTGCCA | 1.83
TCATATAGGTAATACTGGTGAAAGTCGGCATCTA | 0.963
CGTCCAAGGACATAGGAGGTCAGTGAAGACAGAT | 2.2
AGTCAAAGTTCATCTAGGTAACGTGAGATATGCT | 5.17
ATCGAAAGGTCGAGGTGAGTCTAGAGAAAGGGAA | 3.21
CGAACGAGGGCATGAGTTGATAGGAAATGCCGAT | 1.13
ACTAGCAGGCCAAGTGTCACTCAAGATTAGTCCG | -0.322
GCTAGTTAGTCAGTAAAAGGTCACACACCGGTCG | 3.78
CGTCCAAGGTCAGAGAGGTCAGTGAATGCCGAGT | 7.26
TATAGTTGGTCACGGAGGTCACACACGACGGGTA | 5.81
TCTGCTAGGTCACCGATGGTCAGCTAATCTGCTA | 2.17
CCGACTCGGGCAAGGTTACCATAACGCACAGCCA | -0.103

Sequence | PBM binding z-score
GATACAGGGTCAGCTAGATGCCAGAGTATGGAAA | 2.58
ACTATTACTTGAGACGAGGGCAACCGATAGGTTG | 0.736
TAACCAAGGTGAAGGTCGTTGATCCCTCTGTAGA | 1.31
CGAACGAGGGCATGAGTTGGTAGCAAATGCCGAT | 0.602
ATCTCTAGGTAAAGATAGTACAGTGAATGCAAAT | 0.325
ATCTCTAGGTAACCAAGTTCAGTGACTGCCGAAC | 4.15
CCTCGGAGTACAGAAGGTCAGAGCTGTCCGCTTT | 1.64
TCATATAGGTAATACAGGTGAAAGACGGCATCTA | 1.02
CCTTACGGGTCATTCCAGGTTATAGCATCGGAGT | 4.87
CCTTACGGGTCACTGACGGGTTATAGCATTTGGA | 3.7
ATACCAAGGTGATCCTGAGGTCGTTGATACTAAC | 3.42
ATCTCTAGGTAAAGTTAAGTGAAAGATCGATAGA | 0.476
TCGAGTAGGTTAGTCGGGACATTCAGCCAACATA | 1.19
ATCTCTAGGTAACTAGTTCAGTGAAAGAGAGGAC | 0.369
CAAACTAGGTCACCGGAACGTCAAAGTCCGCATG | 2.48
TTACCAAGGTGAAAGGTCGTTGGTGCACGCCTTG | 3.5
GGAACGAGGGCAAGTTGATAGCCGAGTTTGATGG | 1.04
CCAGACAGGTGAAAGGTAACACAGTCTGGTACGC | 0.959
CCTAGTTCGTCAGGAGGTCACACACCGGATATGA | 5.03
CCTAGTTGGTCAGGAGGTCACGCACCGGATATGA | 4.58

— the supplement of paper PMC6555819
